According to PubChem BioAssay AID1159580 (chemical genetic matrix, 2015):
Hit rate of the full screen: of about 5,500 compounds, about 2,000 (36%) were called active. About 18% were inconclusive and are not listed. No stated cut-off is given here; in the data, active means normalized growth mostly below about 0.91 (no sharp cut-off); inconclusive means no clear call, values can overlap the other calls; inactive means mostly above about 0.92. The list shows a part of the results.

Assay: chemical genetic growth profiling, strain panel (AID 1159580);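 further: tested at 20 µM; growth read once vehicle control cultures reached saturation at 30 °C; 1 = growth at the plate median or of vehicle wells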
Settings: S. cerevisiae deletion strains, growth OD
[1] = locus YAL013W, strain DEP1, stronger effect = lower value
[2] = locus YAL040C, strain CLN3, stronger effect = lower value
[3] = locus YDR363W, strain ESC2, stronger effect = lower value
[4] = locus YER002W, strain NOP16, stronger effect = lower value
[5] = locus YNL153C, strain GIM3, stronger effect = lower value
[6] = locus YNL175C, strain NOP13, stronger effect = lower value
[7] = locus YNL197C, strain WHI3, stronger effect = lower value
[8] = locus YNL224C, strain SQS1, stronger effect = lower value
[9] = locus YOR083W, strain WHI5 (second series), stronger effect = lower value

Measured: normalized growth

N=c1ccn2c(n1)OC1C(O)[C@@H](CO)O[C@H]12 (some centres undefined)
inactive: [1] 0.99 | [2] 1 | [3] 0.986 | [4] 1.01 | [5] 1.02 | [6] 1 | [7] 1 | [8] 1.03 | locus YNL322C, strain KRE1, stronger effect = lower value 1 | [9] 1.03

CC(N)Cc1c[nH]c2ccc(OCc3cccs3)cc12 (centres undefined)
inactive: [1] 1 | [2] 1.02 | [3] 0.984 | [4] 1.02 | locus YGR078C, strain PAC10, stronger effect = lower value 1.01 | locus YJR075W, strain HOC1, stronger effect = lower value 1 | locus YMR307W, strain GAS1, stronger effect = lower value 1.02 | [5] 1.02 | [6] 0.986 | [7] 1.01 | [8] 1.01 | [9] 0.981 | locus YPL055C, strain LGE1, stronger effect = lower value 1 | locus YPL241C, strain CIN2, stronger effect = lower value 1.01
